Test [1] is described as follows: Cell Viability - N2a (AID 540; active means well fitted curve in the direction sought with a large enough effect; an effect the other way counts as inactive or inconclusive;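 further: cells exposed to compound for 40 h at 37 °C; plate controls were DMSO alone for no effect and tamoxifen control for full effect; nearly all actives have a fitted effect of over 45% in size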). To be noted: N2a mouse neuroblastoma cell viability; activity change, negative = cytotoxicity: at 92.2 µM (top of the series). In outline:
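In this qHTS cytotoxicity screen, ATP-dependent luciferase luminescence reports viable N2a cells after a 40 hr compound exposure in complete culture medium. Potencies are AC50 values from standard Hill equation fits.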

The nature of test [2]: MultiTox-Fluor Cytotoxicity Assay - LYMP1-001 - Live Cells (AID 947; active means well fitted curve in the direction sought with a large enough effect; an effect the other way counts as inactive or inconclusive;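 further: 0% = DMSO only and full inhibition = tetraoctylammonium bromide control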).
A short description of test [3]: Cell Viability - LYMP1-003 - Assay at 24 hr (AID 963; active means well fitted curve in the direction sought with a large enough effect; an effect the other way counts as inactive or inconclusive;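 further: plate controls were DMSO only for no effect and tetraoctylammonium bromide positive control for full effect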). In outline:
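The lymphoblastoid line was treated with titrated compounds for 24 hours, and viable cell number estimated from luciferase-based ATP luminescence.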

Test [4] can be described thus: Cell Viability - LYMP2-004 (AID 966; active means well fitted curve in the direction sought with a large enough effect; an effect the other way counts as inactive or inconclusive;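 further: plate controls were DMSO only for no effect and tetraoctylammonium bromide control for full effect; nearly all actives have a fitted effect of over 65% in size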). In outline: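 Viable-cell number estimated from ATP luminescence (CellTiter-Glo) in 2500 human lymphoblastoid cells/well after 24 hr at 37 C with compound. AC50 fitted to the standard Hill equation.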
Test [5] can be described thus: Cell Viability - LYMP2-002 (AID 977; active means well fitted curve in the direction sought with a large enough effect; an effect the other way counts as inactive or inconclusive;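 further: compound exposure lasted 24 h at 37 °C; plate controls were DMSO only for no effect and 92 µM tetraoctylammonium bromide for full effect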). The gist of the method:
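Human lymphoblastoid cells (2500/well) in complete medium were preincubated 5 hr at 37 C, then exposed to compounds for 24 hr at 37 C. Intracellular ATP was read by CellTiter-Glo luminescence; AC50 came from Hill-equation concentration-response fits.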

Test [6] concerns the target Bile acid receptor (Homo sapiens) (UniProt Q96RI1). Description: qHTS assay for small molecule antagonists of farnesoid X receptor signaling (AID 588526). Further: on the % scale 0 is the no-effect control and ±100 the full control effect. In outline:
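Beta-lactamase reporter antagonist mode: HEK293T FXR-UAS-bla cells, titrated compound, CDCA stimulation, 16 h 37 C, CCF4 dye 2 h RT. Data normalized to CDCA 50 uM and DMSO; Hill-fit IC50.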
For orientation: In qHTS, concentration-response curves come from the screen itself.

Test [7] shares this target. Description: qHTS assay for small molecule agonists of farnesoid X receptor signaling (AID 588527).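 Further: 0% = vehicle basal and 100% = reference agonist.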 To be noted: HEK293T FXR-UAS-bla, beta-lactamase ratio, 16 h; stronger effect = higher value. In outline:
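Agonist-mode beta-lactamase reporter in GeneBLAzer FXR-UAS-bla HEK293T cells, titration up to 92 uM, 16 h exposure at 37 C, CCF4 fluorescence. Response scaled to DMSO (0%) and 100 uM chenodeoxycholic acid (100%), then Hill-fitted for EC50 and efficacy.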

Test [8] addresses Peroxisome proliferator-activated receptor delta (Homo sapiens) (UniProt Q03181). Description: qHTS assay for small molecule agonists of peroxisome proliferator-activated receptor delta signaling (AID 588534).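 Further: 0% = DMSO basal wells and 100% = positive control agonist at 10 µM.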 The gist of the method:
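EC50 and efficacy values derive from Hill fits of a concentration series in a beta-lactamase reporter cell assay. Exposure is 18 hrs at 37 C, with CCF4 fluorescence as the readout.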

Test [9] in a line: qHTS assay for small molecule antagonists of peroxisome proliferator-activated receptor delta signaling (AID 588535; active means well fitted inhibition curve with a large enough effect in the signal ratio, with a control signal flat, not every such curve was filed as active; the % refers to the signal ratio;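 on max response: cells co-treated with a PPAR-delta agonist as stimulator during compound exposure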). Particulars: HEK293T PPARd-UAS-bla, beta-lactamase FRET ratio, 18 h; 460 nm channel. The gist of the method: (§1)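 Antagonist-mode qHTS using GeneBLAzer PPAR-delta-UAS-bla HEK293T cells; compound exposure 18 hrs at 37 C over a titration. Ratiometric CCF4 fluorescence at 460/530 nm; concentration-response points fitted to the Hill equation.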

In test [10] the target is Peroxisome proliferator-activated receptor delta (Homo sapiens) (UniProt Q03181). The description is as above. In outline: as §1
Sequence of Peroxisome proliferator-activated receptor delta (Homo sapiens) (Q03181 whole entry, looked up): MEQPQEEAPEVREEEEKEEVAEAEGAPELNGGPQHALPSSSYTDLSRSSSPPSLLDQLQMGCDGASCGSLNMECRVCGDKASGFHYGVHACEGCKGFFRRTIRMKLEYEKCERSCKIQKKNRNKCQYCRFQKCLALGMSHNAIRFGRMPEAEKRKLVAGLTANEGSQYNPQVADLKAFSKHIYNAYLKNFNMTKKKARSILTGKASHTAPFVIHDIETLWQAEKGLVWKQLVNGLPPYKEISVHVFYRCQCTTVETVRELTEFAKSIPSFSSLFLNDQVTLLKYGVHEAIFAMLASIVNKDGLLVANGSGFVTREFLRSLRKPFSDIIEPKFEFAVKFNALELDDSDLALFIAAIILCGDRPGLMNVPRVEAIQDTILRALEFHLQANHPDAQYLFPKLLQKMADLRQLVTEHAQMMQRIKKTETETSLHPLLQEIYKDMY
Test [11] concerns the target Vitamin D3 receptor (Homo sapiens) (UniProt P11473). Description: qHTS assay for small molecule antagonists of vitamin D receptor signaling (AID 588541).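 Further: receptor activated by calcitriol during compound treatment; on the % scale 0 is the no-effect control and ±100 the full control effect.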 The gist of the method:
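Antagonist-mode beta-lactamase reporter assay: HEK293T VDR-UAS-bla cells were exposed to titrated compound alongside 1-alpha,25-dihydroxyvitamin D3 at 3 nM final for 16 h. Values were normalized to the 50 nM agonist control and DMSO basal, with IC50 and efficacy from Hill equation fits.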

A short description of test [12]: qHTS assay for small molecule agonists of the antioxidant response element (ARE) signaling pathway (AID 651741; active means well fitted activation curve with a large enough effect in the signal ratio; the % refers to the signal ratio; further: potency means the concentration at half of the fitted maximal effect; on activation: % of control where 0% means no effect). The gist of the method:
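Agonist activity is measured as ARE-driven beta-lactamase expression in a stable HepG2 reporter line, using 16 h compound treatment at 37 C and a FRET substrate fluorescence readout after 2 h.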

A short description of test [13]: qHTS assay for small molecule disruptors of the mitochondrial membrane potential - 1 hr assay (AID 651754). Further: nearly all actives have a fitted effect of over 35% in size. Further: potency means the concentration at half of the fitted maximal effect. In outline: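 In this qHTS format, a 1 hr compound treatment of HepG2 cells precedes Mito-MPS staining, and membrane potential is judged from aggregate (red) against monomer (green) fluorescence intensity.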
A short description of test [14]: qHTS assay for small molecule disruptors of the mitochondrial membrane potential - 5 hr assay (AID 651755). Further: on the % scale 0 is the no-effect control and ±100 the full control effect; nearly all actives have a fitted effect of over 40% in size. The gist of the method:
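Membrane-potential dye readout: red aggregate (540 ex/590 em) versus green monomer (490 ex/535 em) fluorescence after 30 min dye loading, following 5 hr compound exposure at 37C of overnight-plated HepG2 cells.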

Test [15] can be described thus: Cell Viability - Jurkat (AID 426;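 active means dose-dependent loss of cell ATP signal giving a full or clear fitted curve, ranked by lower potency value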;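 further: potency means the concentration at half of the fitted maximal effect; cells exposed to compound for 40 hours at 37 °C before ATP read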). To be noted: qHTS. In outline: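 Cytotoxicity was scored as loss of cellular ATP, measured by luciferase-based luminescence, in Jurkat clone E6-1 cells after 40 h compound treatment; tamoxifen and doxorubicin served as positive controls.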
Test [16] is described as follows: Cell Viability - LYMP2-001 (AID 921; active means well fitted curve in the direction sought with a large enough effect; an effect the other way counts as inactive or inconclusive;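 further: 0% = DMSO only and full inhibition = tetraoctylammonium bromide control wells; nearly all actives have a fitted effect of over 70% in size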). The gist of the method:
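Human lymphoblastoid LYMP2-001 cells, 2500 per well, in complete medium, treated 24 h at 37 C. Viability from cellular ATP by CellTiter-Glo luminescence; AC50 from Hill-equation fits of qHTS concentration-response.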

The target in test [17] is Glucocorticoid receptor (Homo sapiens) (UniProt P04150). Description: qHTS assay for small molecule agonists of glucocorticoid receptor signaling (AID 588532; active means well fitted curve in the direction sought with a large enough effect in the signal ratio, with a control signal flat; the % refers to the signal ratio;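 further: 100% = dexamethasone at 0.1 µM and 0% = DMSO only wells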). To be noted: HeLa MMTV-bla, beta-lactamase ratio, agonist, 18 h; stronger effect = higher value; percent of dexamethasone control, DMSO zero. In outline: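 Using MMTV-bla HeLa cells in medium with 1% stripped FBS and 25 mM HEPES, compounds were titrated and incubated overnight-length (18 h). Beta-lactamase cleavage of CCF4 was quantified by dual-emission fluorescence.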
Sequence of Glucocorticoid receptor (Homo sapiens) (P04150 whole entry, looked up): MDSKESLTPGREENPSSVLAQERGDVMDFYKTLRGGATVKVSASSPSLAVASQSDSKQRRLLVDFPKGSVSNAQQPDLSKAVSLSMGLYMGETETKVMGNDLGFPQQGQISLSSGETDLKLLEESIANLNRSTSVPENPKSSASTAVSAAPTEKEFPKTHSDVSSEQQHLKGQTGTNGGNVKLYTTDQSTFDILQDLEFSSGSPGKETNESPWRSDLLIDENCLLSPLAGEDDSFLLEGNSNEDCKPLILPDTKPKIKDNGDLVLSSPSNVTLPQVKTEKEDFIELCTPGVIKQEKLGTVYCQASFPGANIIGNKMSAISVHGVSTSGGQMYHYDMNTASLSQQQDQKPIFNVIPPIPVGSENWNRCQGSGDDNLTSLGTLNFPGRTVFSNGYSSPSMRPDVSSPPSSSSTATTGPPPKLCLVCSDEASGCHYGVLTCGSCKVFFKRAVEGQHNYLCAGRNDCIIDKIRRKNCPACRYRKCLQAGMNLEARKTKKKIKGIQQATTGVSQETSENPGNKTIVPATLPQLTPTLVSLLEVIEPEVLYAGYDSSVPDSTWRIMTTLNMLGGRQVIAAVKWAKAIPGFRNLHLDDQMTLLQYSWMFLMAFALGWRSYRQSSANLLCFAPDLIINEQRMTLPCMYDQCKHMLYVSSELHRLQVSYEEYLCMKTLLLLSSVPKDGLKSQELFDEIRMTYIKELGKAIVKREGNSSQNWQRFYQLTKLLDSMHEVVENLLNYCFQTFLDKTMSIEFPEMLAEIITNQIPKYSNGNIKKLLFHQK

The target in test [18] is Peroxisome proliferator-activated receptor gamma (Homo sapiens) (UniProt P37231). Description: qHTS assay for small molecule antagonists of peroxisome proliferator-activated receptor gamma signaling (AID 588537; active means well fitted inhibition curve with a large enough effect in the signal ratio, with a control signal flat, not every such curve was filed as active; the % refers to the signal ratio;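 further: reporter cells co-stimulated with 50 nM rosiglitazone agonist during compound treatment; % of control where 0% means no effect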). In outline: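 Cell-based beta-lactamase assay; GW9662 served as the antagonist control. Stimulation used rosiglitazone, final 50 nM, 16 h, 37 C.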
Sequence of Peroxisome proliferator-activated receptor gamma (Homo sapiens) (P37231 whole entry, looked up): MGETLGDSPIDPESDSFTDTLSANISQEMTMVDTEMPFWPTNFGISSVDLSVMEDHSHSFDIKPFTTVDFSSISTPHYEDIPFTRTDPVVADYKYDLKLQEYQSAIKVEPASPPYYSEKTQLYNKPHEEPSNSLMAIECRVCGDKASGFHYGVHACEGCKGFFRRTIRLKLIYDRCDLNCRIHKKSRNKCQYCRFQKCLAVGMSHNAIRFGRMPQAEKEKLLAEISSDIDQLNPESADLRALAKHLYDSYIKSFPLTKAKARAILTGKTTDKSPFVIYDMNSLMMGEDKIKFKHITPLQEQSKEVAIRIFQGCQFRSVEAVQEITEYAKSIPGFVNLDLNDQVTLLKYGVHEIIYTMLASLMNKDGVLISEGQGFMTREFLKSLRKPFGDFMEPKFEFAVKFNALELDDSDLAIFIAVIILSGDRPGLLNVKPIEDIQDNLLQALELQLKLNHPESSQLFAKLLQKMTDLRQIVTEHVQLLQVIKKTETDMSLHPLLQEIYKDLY
The target in test [19] is Estrogen receptor (Homo sapiens) (UniProt P03372). Description: qHTS assay for small molecule antagonists of estrogen receptor alpha signaling (AID 588513; active means well fitted curve in the direction sought with a large enough effect in the signal ratio, with a control signal flat, not every such curve was filed as active; the % refers to the signal ratio; further: on the % scale 0 is the no-effect control and ±100 the full control effect). The gist of the method: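 ER-alpha-UAS-bla GripTite HEK 293 cells in 2% charcoal/dextran-treated FBS medium; compounds titrated (1:2, duplicate), then stimulated with 0.5 nM 17-beta-estradiol for 18 h at 37C. CCF4 beta-lactamase fluorescence; Hill-fit IC50 and efficacy.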
Sequence of Estrogen receptor (Homo sapiens) (P03372 whole entry, looked up): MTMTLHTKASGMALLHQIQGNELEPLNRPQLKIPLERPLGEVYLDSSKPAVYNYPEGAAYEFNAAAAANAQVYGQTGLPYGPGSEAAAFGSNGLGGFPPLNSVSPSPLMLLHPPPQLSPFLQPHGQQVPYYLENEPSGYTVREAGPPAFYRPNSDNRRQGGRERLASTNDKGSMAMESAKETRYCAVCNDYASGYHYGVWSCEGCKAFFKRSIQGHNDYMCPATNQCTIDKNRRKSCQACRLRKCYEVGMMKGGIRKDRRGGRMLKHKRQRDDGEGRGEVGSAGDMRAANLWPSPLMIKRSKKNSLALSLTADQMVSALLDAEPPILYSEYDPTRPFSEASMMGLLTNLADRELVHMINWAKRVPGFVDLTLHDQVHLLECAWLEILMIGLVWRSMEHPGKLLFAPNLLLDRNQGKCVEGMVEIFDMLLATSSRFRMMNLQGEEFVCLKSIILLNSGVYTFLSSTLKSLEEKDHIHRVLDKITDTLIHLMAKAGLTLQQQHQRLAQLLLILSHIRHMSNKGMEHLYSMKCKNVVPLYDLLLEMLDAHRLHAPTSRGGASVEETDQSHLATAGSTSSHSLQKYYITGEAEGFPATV

Test [20] has the same target. Description: qHTS assay for small molecule agonists of estrogen receptor alpha signaling (AID 588514).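 Further: 0% = vehicle only and 100% = reference agonist; nearly all actives have a fitted effect of over 70% in size.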 The gist of the method:
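Fluorescence from CCF4 cleavage reports ER-alpha-driven beta-lactamase expression in HEK 293 cells treated 18 hrs at 37 C. Data normalized to 17-beta-estradiol (20 nM) and DMSO, fitted to Hill equation.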

SMILES strings stand for the structures. Values joined by “and” are separate entries in the source; they are usually repeats but may differ in a detail not shown here. Equal values may be shown once. Inconclusive results are not listed. Active and inactive are the calls of the source. Unless noted, the call rests on the fitted dose curve.

Sequence of Vitamin D3 receptor (Homo sapiens) (P11473 whole entry, looked up): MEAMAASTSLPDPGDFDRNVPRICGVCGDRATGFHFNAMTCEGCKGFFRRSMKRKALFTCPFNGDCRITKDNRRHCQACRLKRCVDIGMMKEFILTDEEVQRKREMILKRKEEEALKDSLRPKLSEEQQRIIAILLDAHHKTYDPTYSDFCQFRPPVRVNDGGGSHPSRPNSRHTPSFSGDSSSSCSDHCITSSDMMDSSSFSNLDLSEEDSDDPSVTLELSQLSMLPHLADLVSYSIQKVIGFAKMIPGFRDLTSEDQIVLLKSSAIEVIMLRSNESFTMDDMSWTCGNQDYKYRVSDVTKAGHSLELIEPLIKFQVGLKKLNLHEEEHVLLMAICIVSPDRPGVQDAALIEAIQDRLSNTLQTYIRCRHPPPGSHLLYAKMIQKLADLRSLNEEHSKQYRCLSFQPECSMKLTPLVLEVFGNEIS
Sequence of Bile acid receptor (Homo sapiens) (Q96RI1 whole entry, looked up): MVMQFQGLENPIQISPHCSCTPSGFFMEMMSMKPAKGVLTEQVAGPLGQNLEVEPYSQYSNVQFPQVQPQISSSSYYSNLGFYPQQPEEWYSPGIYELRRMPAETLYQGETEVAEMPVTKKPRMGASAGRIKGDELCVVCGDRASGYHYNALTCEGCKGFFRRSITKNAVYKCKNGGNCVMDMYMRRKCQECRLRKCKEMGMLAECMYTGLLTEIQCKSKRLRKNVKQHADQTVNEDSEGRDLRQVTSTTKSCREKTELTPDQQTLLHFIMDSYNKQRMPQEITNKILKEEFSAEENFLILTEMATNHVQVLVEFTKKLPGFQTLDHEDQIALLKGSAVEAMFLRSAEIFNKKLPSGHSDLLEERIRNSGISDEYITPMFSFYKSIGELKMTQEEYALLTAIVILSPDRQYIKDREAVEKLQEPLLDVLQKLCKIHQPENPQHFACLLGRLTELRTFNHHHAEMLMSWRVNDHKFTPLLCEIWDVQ

Consider `O=P(OCCCl)(OCCCl)OCCCl`, for which the Potency result in test [1], in test [4], in test [5], in test [12], in test [13] and in test [14] was “inactive” throughout. The result in [2], in [3], in test [6], in test [8], in test [10] and in test [11] was inactive. The activation in test [7] was -0.898% (inactive). In addition, in [9], the max response is 19.2%.
As for `C=CCc1cc(OC)c2c(c1)OCO2`, in [15], the Potency is > 92 µM (inactive). Also, the Potency entry in [16], in test [4], in [5], in [13] and in test [14] was “inactive” throughout. Also, the compound was classed as inactive in test [2] and in [11]. The activation in test [17] was -4.93% (inactive).
Take `Nc1ccc(-c2ccc(N)c(Cl)c2)cc1Cl`: the Potency in [15] is 19 µM (active); in test [12], 5.31 µM (active) and 12.2 µM (active); in test [13], 42.2 µM (active). For the same compound, the Potency entry in [1], in test [16], in [4] and in test [18] was “inactive” throughout. Moreover, the result in [2] and in test [11] was inactive. Moreover, the activation in test [17] is -5.3% (inactive) and -4.62% (inactive).
`CCOC(=O)C1OC1(C)c1ccccc1` (stereo not given): the Potency entry in [1], in [4], in [5], in [18] and in [13] was “inactive” each time. In addition, the call in [2] and in test [3] was inactive. Further, the activation in [17] was -3.51% (inactive).
As for `Cc1ccc(N)c(N)c1`, the Potency in [15] is 9.63 µM (active); in test [12], 37.6 µM (active). Moreover, the activation in test [17] is 0.413% (inactive). For the same compound, the result in test [11] was inactive.
With `C=CCBr`, the Potency in [15] is > 92 µM (inactive). The Potency result in [16], in test [19], in test [20], in test [12], in [13] and in test [14] was “inactive” throughout. The call in [3], in test [6] and in test [11] was inactive. Further, the activation in [7] is -2.82% (inactive); in [17], 0.974% (inactive).
Turning to `Clc1ccccc1`, the Potency in [15] is > 92 µM (inactive). Besides, the Potency result in test [16], in [4], in [5], in test [19], in [20] and in test [18] was “inactive” in each case. The Potency entry in [13] and in test [14] was “inactive” each time. The call in test [2], in test [3], in test [10] and in test [11] was inactive. Moreover, in test [17], the activation was -4.89% (inactive). Also, in test [9], the max response is -34.6%.
As to `BrCCc1ccccc1`, the Potency in [15] is > 92 µM (inactive). The Potency result in test [1], in [4], in test [5], in test [12], in [13] and in [14] was “inactive” in each case. Also, the outcome in test [2], in test [3], in test [8] and in [10] was inactive. Also, the max response in [9] was -20.6%.
For `Cc1ccc(N)cc1C`, the Potency in test [15] was > 92 µM (inactive). Moreover, the Potency result in [16], in [4], in test [5], in test [19], in test [20] and in test [13] was “inactive” in each case. Besides, the compound was classed as inactive in test [3], in test [6], in test [8], in [10] and in [11]. Moreover, the activation in [7] was 1.96% (inactive). Further, the max response in test [9] was 3.44%.
On to `Cc1coc2c1CCC(C)C2` (stereo not given), for which the Potency in [15] is > 92 µM (inactive). Besides, the Potency entry in test [1], in test [16], in [19], in test [20], in [13] and in [14] was “inactive” each time. For the same compound, the result in test [2], in test [8] and in test [10] was inactive. Moreover, the activation in test [17] was 1.47% (inactive). Also, in test [9], the max response is -2.44%.
